Laboratory results: the supplement of paper PMC11732987, “Enantioselective OTUD7B fragment discovery through chemoproteomics screening and high-throughput optimisation” (Communications Chemistry, 2025)
Unmarked numbers belong to inactive results.

Assays:
Assay in all cases: log2 ratio of Biotin-Ahx-Ub-VS probe labelling (fragment/DMSO); higher = less target engagement (more negative = stronger competition), active = hit call of the paper (q ≤ 0.05, log2 ratio ≤ -1)
Conditions in all cases: compound concentration: 200 uM; treatment time: 3 h
OTUD6B = biological target: T1, OTUD6B (UniProt Q8N6M0)
T1 sequence (whole entry): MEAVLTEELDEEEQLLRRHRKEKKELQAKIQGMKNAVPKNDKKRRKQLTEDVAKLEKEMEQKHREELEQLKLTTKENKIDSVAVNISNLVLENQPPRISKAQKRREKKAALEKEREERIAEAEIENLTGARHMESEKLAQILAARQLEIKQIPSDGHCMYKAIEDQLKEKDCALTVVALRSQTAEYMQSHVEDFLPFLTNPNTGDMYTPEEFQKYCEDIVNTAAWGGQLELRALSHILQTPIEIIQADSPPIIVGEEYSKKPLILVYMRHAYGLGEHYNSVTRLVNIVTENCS
Outline: (§1)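 HEK293T lysate in Tris/CHAPS/IGEPAL buffer with protease inhibitors (495 µg per sample) was given fragment at 200 µM or vehicle for 3 h, in triplicate. It then received Biotin-Ahx-Ub-VS at 0.5 µM final for 1 h. Labelled DUBs were NeutrAvidin-enriched, digested with LysC and trypsin, and run by diaPASEF LC-MS/MS. Values are average log2 fragment/vehicle ratios by unpaired t-test on global-median-normalised Spectronaut quantities of proteins with ≥2 unique peptides.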

OTUD7B = biological target: T2, OTUD7B (UniProt Q6GQQ9)
T2 sequence (whole entry): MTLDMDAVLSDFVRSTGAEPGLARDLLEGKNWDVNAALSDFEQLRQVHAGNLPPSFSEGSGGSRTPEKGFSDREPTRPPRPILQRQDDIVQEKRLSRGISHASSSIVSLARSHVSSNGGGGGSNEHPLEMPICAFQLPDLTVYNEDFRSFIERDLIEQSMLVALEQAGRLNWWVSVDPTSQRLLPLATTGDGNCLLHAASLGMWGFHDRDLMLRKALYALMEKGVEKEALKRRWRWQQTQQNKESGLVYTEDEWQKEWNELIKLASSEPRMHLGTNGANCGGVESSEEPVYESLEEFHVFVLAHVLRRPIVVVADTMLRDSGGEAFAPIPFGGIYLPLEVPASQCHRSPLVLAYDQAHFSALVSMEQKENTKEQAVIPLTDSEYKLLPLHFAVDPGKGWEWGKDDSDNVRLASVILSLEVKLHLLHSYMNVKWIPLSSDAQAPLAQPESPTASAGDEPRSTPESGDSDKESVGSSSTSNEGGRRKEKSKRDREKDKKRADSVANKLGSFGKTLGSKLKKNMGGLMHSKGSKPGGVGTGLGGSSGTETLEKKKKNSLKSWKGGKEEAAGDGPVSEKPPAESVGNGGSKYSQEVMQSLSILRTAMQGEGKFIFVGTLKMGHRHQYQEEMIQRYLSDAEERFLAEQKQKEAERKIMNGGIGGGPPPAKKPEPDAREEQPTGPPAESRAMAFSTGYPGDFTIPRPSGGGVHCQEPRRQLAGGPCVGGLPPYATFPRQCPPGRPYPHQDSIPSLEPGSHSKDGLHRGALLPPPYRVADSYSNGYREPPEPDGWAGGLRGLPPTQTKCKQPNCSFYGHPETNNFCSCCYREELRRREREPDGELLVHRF
Outline: as §1

PRPF8 = PRPF8 (UniProt Q6P2Q9)
Outline: as §1

PSMD7 = biological target: T3, PSMD7 (UniProt P51665)
T3 sequence (whole entry): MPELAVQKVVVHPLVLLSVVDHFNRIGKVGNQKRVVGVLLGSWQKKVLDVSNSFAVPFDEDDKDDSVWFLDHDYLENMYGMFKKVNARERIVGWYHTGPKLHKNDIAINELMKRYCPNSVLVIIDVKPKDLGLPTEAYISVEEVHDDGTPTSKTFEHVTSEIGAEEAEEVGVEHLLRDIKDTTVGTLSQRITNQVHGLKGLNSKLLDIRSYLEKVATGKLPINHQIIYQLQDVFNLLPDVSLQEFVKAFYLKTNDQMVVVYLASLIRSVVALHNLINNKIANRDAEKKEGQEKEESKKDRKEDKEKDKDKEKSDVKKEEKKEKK
Outline: as §1

UCHL1 = UCHL1 (UniProt P09936)
Sequence of UCHL1 (P09936 whole entry, looked up): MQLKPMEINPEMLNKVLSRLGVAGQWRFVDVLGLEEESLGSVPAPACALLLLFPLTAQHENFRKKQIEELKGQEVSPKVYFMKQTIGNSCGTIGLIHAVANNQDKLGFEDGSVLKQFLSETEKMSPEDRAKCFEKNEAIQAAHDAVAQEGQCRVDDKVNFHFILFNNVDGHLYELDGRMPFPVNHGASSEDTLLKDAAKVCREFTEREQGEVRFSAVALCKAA
Outline: as §1

UCHL3 = biological target: T4, UCHL3 (UniProt P15374)
T4 sequence (whole entry): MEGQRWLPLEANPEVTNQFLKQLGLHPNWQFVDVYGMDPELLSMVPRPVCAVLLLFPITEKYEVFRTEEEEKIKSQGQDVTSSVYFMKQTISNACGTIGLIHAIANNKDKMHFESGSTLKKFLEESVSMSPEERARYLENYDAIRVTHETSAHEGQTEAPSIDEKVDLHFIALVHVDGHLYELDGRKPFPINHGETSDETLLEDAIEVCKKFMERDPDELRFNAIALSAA
Outline: as §1

UCHL5 = biological target: T5, UCHL5 (UniProt Q9Y5K5)
T5 sequence (whole entry): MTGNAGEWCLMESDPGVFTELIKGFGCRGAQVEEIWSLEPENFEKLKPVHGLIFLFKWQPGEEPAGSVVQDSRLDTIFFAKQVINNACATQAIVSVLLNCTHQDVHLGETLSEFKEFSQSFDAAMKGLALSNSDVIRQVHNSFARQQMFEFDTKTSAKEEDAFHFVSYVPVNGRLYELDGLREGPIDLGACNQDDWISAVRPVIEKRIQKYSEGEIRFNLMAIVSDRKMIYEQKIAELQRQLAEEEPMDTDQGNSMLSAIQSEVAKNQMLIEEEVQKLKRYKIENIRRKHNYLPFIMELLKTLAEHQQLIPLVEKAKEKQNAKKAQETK
Outline: as §1

USP10 = USP10 (UniProt Q14694)
Sequence of USP10 (Q14694 whole entry): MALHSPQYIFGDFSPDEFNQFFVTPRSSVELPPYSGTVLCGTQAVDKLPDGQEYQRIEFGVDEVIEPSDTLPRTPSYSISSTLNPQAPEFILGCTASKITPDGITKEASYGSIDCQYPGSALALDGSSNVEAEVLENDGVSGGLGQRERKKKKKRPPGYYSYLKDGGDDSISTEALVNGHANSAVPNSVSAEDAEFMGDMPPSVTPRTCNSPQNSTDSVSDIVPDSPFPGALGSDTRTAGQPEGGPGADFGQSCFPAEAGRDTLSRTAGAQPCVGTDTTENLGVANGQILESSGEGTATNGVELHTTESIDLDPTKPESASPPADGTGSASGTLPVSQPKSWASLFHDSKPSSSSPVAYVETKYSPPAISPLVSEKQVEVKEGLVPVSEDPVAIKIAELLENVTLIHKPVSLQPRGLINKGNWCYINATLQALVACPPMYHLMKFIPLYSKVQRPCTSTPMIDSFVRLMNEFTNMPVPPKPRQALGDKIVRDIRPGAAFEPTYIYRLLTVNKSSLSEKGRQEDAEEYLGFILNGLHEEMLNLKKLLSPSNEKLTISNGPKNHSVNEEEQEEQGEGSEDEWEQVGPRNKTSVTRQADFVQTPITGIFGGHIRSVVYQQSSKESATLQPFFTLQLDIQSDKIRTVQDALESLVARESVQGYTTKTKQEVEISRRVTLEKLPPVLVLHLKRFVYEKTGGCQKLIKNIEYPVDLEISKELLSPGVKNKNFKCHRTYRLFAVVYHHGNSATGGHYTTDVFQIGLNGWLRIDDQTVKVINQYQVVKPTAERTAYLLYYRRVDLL
Outline: as §1

USP15 = biological target: T6, USP15 (UniProt Q9Y4E8)
T6 sequence (whole entry): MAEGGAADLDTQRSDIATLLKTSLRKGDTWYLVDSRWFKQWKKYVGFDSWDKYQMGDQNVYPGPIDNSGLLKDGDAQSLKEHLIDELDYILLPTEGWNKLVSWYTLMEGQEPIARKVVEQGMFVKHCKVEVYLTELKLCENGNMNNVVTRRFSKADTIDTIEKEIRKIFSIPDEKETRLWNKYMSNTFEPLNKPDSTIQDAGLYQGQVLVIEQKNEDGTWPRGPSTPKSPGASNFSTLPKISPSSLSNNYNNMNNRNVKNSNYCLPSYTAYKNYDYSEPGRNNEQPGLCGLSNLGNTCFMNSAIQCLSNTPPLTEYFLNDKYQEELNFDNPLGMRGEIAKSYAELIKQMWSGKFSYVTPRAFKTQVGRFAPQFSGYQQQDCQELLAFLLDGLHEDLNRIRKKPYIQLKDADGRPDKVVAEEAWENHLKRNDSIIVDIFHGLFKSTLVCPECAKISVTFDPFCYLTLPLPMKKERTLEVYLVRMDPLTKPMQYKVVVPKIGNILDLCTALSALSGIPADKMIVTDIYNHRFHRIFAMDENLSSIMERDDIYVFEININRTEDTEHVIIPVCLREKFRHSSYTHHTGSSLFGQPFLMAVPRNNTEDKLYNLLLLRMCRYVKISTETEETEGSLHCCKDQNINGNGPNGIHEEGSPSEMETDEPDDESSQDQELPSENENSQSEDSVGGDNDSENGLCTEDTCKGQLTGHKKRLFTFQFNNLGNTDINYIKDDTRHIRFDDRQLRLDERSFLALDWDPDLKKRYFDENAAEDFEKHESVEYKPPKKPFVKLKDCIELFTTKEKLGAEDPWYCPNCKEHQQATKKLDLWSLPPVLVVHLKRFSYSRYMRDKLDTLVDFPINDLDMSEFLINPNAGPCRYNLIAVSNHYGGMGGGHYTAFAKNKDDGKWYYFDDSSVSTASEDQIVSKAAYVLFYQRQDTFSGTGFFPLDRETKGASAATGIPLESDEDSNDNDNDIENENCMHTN
Outline: as §1

NC(=O)C(Cc1ccccc1)NC(=O)CCl (centres undefined)
log2 ratio of Biotin-Ahx-Ub-VS probe labelling (OTUD6B): -0.129
log2 ratio of Biotin-Ahx-Ub-VS probe labelling (OTUD7B): -0.38
log2 ratio of Biotin-Ahx-Ub-VS probe labelling (PRPF8): -0.0593
log2 ratio of Biotin-Ahx-Ub-VS probe labelling (PSMD7): -0.0419
log2 ratio of Biotin-Ahx-Ub-VS probe labelling (UCHL1): -1.73 (active)
log2 ratio of Biotin-Ahx-Ub-VS probe labelling (UCHL3): 0.313
log2 ratio of Biotin-Ahx-Ub-VS probe labelling (UCHL5): -0.295
log2 ratio of Biotin-Ahx-Ub-VS probe labelling (USP10): -0.0595
log2 ratio of Biotin-Ahx-Ub-VS probe labelling (USP15): -0.0229
